# Laboratory results reported in ChEMBL document CHEMBL3988442, “University of Dundee, Small-Polar-MMV Screening Library” (2021).
# Several values for one entry are separate records, joined by “and”; a condition that tells them apart may be missing. Equal entries are not always repeated. For some assays here: Entries with a potency or affinity are not part of this list.
# Legend:
# [1] = target: T1, Methionyl-tRNA synthetase, putative (Leishmania donovani (strain BPK282A1)) (UniProt E9BF75); assay: Leishmania donovani Methionine tRNA synthetase (LdMetRS):v7. Dose response assay; type: functional; set-up: conc 80 nM, time 150 minutes
# T1 sequence (whole entry): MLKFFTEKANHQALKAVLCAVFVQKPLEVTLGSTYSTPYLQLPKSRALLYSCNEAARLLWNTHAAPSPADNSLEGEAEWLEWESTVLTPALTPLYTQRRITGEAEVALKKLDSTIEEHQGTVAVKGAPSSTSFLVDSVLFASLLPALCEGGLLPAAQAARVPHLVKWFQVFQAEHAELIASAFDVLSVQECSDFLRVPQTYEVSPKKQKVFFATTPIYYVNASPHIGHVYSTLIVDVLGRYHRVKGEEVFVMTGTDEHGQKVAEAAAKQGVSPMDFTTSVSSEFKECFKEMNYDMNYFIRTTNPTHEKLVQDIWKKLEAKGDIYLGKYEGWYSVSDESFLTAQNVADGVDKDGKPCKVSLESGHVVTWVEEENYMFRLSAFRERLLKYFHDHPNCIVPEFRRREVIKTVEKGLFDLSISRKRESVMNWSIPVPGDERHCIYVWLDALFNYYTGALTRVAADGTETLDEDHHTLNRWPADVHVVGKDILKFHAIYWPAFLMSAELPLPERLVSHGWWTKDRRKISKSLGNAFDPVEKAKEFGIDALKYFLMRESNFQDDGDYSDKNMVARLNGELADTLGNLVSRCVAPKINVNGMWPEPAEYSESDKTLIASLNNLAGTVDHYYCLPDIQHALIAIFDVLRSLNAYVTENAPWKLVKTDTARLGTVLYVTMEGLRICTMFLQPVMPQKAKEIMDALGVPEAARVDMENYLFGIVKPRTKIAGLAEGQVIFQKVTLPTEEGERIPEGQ
# [2] = target: Protein translocase subunit SecA (Escherichia coli (strain K12)) (UniProt P10408); assay: Assay to Identify E. coli SecA ATPase Inhibitors; type: functional; set-up: scale not given: direction of the effect not stated beside the values; settings: 30 µM
# Protein translocase subunit SecA (Escherichia coli (strain K12)), sequence (P10408 whole entry): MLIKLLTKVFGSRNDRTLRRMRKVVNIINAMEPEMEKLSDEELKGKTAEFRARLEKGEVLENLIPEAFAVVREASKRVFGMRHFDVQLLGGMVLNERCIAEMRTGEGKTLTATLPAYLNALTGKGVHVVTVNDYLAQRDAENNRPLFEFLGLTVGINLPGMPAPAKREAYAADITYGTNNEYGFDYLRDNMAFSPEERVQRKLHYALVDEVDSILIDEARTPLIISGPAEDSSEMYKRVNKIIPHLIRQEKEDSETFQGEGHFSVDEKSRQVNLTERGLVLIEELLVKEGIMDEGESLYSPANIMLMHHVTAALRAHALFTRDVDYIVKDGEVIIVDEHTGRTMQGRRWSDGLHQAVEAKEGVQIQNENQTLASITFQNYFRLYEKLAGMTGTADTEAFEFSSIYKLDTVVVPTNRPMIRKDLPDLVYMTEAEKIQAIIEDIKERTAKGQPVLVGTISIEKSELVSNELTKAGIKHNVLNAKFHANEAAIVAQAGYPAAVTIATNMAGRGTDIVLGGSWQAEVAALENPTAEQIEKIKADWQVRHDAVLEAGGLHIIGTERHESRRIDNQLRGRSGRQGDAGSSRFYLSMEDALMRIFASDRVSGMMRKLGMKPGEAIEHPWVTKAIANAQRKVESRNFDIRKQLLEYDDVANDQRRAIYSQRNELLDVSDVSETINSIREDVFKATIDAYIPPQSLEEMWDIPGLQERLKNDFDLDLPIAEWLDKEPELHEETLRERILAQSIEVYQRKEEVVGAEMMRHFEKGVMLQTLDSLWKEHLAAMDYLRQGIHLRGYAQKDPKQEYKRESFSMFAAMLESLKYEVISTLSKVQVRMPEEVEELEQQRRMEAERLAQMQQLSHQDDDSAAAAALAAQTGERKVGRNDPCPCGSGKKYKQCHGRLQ
# [3] = target: T2, Ubiquitin-activating enzyme e1, putative (Leishmania donovani (strain BPK282A1)) (UniProt E9BSI1); assay: Leishmania donovani Ubiquitin Activating Enzyme (LdE1); type: functional; set-up: scale not given: direction of the effect not stated beside the values; settings: 30 µM
# T2 sequence (whole entry): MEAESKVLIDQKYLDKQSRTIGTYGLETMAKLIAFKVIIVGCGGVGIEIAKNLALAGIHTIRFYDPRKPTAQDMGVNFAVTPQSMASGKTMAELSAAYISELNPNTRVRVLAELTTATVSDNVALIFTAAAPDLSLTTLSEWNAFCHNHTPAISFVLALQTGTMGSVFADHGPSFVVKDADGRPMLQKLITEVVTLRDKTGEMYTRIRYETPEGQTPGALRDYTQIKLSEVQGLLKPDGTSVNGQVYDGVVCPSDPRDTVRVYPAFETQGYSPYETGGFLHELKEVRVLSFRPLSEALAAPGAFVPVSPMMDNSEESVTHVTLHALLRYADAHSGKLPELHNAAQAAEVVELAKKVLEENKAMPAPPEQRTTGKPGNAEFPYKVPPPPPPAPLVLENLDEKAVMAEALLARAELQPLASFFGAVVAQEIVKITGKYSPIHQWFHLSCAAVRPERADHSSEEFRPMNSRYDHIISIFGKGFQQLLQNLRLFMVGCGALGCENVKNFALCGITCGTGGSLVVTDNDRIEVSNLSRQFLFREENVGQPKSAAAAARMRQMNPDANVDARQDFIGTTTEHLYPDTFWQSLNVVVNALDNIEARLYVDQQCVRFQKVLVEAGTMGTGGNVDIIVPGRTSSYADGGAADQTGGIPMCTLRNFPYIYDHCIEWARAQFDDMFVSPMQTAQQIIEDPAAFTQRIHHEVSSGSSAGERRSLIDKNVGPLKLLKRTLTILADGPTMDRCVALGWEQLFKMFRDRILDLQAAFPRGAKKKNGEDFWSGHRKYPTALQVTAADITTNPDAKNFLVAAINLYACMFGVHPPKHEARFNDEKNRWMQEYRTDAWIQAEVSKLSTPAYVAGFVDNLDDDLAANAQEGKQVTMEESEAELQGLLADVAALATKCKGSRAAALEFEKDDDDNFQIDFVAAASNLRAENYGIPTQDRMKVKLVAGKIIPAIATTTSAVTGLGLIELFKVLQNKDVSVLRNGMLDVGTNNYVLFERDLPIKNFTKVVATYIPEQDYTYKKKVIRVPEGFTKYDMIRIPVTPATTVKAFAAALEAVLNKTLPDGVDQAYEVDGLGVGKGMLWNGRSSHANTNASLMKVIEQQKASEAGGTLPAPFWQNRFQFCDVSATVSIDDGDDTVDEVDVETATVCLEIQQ
# [4] = target: AMP-activated protein kinase, AMPK (Homo sapiens) (UniProt P54646+O43741+P54619+Q9UGJ0+Q9Y478+Q13131+Q9UGI9); assay: AMP-dependent Kinase enzyme assay. An in vitro enzyme assay that detects ADP turnover that is directly proportional to AMPK activity. This uses naive AMPK that is activated during the assay with MK-8722; type: functional; set-up: scale not given: direction of the effect not stated beside the values; settings: 30 µM
# [5] = target: Sialic acid-binding Ig-like lectin 9 (Homo sapiens) (UniProt Q9Y336); assay: Hs-Siglec9 ALPHAscreen SOP 20170721; set-up: scale not given: direction of the effect not stated beside the values; settings: 10 µM
# Sialic acid-binding Ig-like lectin 9 (Homo sapiens), sequence (Q9Y336 whole entry): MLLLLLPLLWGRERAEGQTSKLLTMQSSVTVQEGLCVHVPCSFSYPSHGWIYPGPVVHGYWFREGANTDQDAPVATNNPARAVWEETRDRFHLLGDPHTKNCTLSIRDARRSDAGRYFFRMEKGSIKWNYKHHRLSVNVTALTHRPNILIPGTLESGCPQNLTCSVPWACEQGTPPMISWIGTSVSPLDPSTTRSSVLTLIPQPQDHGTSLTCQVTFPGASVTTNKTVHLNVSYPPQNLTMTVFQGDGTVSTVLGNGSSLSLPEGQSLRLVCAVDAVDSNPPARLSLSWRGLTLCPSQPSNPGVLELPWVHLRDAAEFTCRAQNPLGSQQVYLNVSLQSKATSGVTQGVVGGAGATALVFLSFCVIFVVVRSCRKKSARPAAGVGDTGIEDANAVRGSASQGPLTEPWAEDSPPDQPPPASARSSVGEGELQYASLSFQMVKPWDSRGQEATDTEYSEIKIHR
# Trypanosoma cruzi = assay: Trypanosoma cruzi phosphomannomutase and mannose-1-phosphate guanylyltransferase assay; type: functional; set-up: scale not given: direction of the effect not stated beside the values; settings: 10 µM
# [6] = target: T3, Arginase-2, mitochondrial (Homo sapiens) (UniProt P78540); assay: in vitro enzyme assay to detect the production of urea directly proportional to the activity of Arginase II; type: functional; set-up: scale not given: in the data most compounds retested in dose-response had high values
# T3 sequence (whole entry): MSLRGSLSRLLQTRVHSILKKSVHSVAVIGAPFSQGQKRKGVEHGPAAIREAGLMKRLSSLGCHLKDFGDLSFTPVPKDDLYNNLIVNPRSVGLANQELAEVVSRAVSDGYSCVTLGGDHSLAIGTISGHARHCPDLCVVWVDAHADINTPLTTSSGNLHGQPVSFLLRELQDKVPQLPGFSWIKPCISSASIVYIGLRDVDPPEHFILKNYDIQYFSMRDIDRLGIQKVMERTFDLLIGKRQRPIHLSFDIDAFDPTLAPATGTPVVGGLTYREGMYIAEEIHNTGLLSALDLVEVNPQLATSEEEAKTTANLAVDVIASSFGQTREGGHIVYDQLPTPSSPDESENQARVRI
# [7] = target: T4, Proteasome subunit beta (Trypanosoma cruzi) (UniProt O96673); assay: Trypanosoma cruzi proteasome chymotrypsin-like activity (TcProtChymo) assay.; type: functional; set-up: scale not given: in the data most compounds retested in dose-response had high values; settings: 9.37 µM
# T4 sequence (whole entry): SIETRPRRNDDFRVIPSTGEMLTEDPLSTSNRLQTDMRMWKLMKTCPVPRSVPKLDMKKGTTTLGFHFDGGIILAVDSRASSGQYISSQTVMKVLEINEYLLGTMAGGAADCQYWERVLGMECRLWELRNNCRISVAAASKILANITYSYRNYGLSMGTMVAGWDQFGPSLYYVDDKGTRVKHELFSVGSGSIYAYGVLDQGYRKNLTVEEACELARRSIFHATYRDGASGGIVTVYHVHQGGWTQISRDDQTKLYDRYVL
# Homo sapiens = species: Homo sapiens; assay: To identify inhibition of the IFN signalling (Jak-Stat) pathway via expression of an eGFP reporter gene under the control of an IFN-stimulated response element (ISRE) containing MxA promoter.; type: functional; set-up: scale not given: direction of the effect not stated beside the values; settings: 30 µM
# [8] = target: T5, Tyrosyl-tRNA synthetase, putative (Trypanosoma cruzi (strain CL Brener)) (UniProt Q4DSP6); assay: Trypanosoma cruzi tyrosyl tRNA synthetase (TcYRS) _High Tyrosine SOP; type: functional; set-up: scale not given: in the data most compounds retested in dose-response had high values; settings: 30 µM
# T5 sequence (whole entry): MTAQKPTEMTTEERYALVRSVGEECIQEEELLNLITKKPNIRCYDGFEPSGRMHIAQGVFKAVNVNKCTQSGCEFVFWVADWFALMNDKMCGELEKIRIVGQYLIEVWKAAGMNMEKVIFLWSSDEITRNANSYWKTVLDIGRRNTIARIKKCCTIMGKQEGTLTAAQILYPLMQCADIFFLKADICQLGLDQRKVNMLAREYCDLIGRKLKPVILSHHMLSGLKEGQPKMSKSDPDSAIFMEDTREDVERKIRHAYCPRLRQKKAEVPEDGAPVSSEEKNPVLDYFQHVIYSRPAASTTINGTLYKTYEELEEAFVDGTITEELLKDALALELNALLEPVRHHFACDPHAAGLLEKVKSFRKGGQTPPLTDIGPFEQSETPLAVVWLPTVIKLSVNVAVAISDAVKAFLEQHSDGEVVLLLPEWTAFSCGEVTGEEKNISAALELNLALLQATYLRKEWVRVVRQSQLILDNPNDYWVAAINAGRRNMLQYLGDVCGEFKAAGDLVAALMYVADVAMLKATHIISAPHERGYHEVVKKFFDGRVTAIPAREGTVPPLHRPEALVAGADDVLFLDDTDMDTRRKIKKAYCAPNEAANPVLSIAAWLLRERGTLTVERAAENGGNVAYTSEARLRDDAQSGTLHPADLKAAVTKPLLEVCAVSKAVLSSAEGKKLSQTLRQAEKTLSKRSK
# [9] = target: T5, Tyrosyl-tRNA synthetase, putative (Trypanosoma cruzi (strain CL Brener)); assay: Trypanosoma cruzi tyrosyl tRNA synthetase (TcYRS) SOP; type: functional; set-up: scale not given: direction of the effect not stated beside the values; settings: 30 µM
# [10] = target: Chromo domain-containing protein 1 (Saccharomyces cerevisiae (strain ATCC 204508 / S288c) (Baker's yeast)) (UniProt P32657); assay: ScCHD-1 Enzyme Inhibition Assay; type: functional; set-up: scale not given: in the data most compounds retested in dose-response had high values; settings: 30 µM
# Chromo domain-containing protein 1 (Saccharomyces cerevisiae (strain ATCC 204508 / S288c) (Baker's yeast)), sequence (P32657 whole entry, the tested form may be a part): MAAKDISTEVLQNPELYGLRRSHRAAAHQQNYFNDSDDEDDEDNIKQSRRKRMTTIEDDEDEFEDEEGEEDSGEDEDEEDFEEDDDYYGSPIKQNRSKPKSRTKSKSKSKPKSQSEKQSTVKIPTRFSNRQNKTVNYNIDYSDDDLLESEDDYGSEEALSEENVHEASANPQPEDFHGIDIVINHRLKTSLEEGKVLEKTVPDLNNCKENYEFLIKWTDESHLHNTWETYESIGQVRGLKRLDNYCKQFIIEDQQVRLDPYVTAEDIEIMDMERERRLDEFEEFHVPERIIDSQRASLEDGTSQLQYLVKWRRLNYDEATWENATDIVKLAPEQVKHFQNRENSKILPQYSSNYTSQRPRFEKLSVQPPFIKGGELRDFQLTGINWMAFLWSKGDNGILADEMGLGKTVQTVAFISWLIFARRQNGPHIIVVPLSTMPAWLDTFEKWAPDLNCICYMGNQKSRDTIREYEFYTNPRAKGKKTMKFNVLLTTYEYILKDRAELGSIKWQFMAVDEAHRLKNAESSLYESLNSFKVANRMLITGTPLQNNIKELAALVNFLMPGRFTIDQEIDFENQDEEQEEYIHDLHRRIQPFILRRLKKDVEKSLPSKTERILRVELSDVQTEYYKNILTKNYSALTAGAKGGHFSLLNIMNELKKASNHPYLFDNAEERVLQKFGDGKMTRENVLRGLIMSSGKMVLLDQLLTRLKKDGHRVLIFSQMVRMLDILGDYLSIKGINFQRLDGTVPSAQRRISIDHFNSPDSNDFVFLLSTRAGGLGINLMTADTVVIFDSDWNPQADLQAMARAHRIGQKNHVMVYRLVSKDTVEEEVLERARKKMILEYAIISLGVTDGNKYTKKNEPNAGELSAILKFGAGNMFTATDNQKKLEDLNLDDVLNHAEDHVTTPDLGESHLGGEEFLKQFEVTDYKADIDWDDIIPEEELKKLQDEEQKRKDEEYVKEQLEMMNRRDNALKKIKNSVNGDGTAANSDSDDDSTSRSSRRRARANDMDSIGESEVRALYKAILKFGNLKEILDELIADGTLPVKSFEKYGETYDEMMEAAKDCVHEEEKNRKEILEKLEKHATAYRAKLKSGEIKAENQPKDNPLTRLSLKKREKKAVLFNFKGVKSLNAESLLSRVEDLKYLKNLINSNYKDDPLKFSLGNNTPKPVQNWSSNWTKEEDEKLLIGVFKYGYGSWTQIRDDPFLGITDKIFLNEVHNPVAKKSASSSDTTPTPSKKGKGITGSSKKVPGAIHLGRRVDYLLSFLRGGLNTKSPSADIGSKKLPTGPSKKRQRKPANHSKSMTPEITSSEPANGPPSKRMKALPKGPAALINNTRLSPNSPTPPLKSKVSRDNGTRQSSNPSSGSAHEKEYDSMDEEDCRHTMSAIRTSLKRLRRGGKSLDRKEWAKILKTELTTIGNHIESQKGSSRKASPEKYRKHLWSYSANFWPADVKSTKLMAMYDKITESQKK
# N/A = assay: Trypanosoma cruzi proteasome luciferase counter-screen; type: functional; set-up: scale not given: direction of the effect not stated beside the values; settings: 9.37 µM
SMILES,PXC50 ([1]; MAX_EFFECT 12.14788732),PXC50 ([1]; MAX_EFFECT 12.35154394),Percent Effect [2],Percent Effect [3],Percent Effect [4],Percent Effect [5],Percent Effect (Trypanosoma cruzi),Percent Effect ([6]; 33.3 µM),Percent Effect [7],Percent Effect (Homo sapiens),Percent Effect [8],Percent Effect [9],Percent Effect [10],PXC50 ([1]; MAX_EFFECT 3.800475059),PXC50 ([1]; MAX_EFFECT 6.161971831),Percent Effect ([6]; 30 µM),"PXC50 ([1]; BOTTOM -1.512370452, HILLSLOPE 1.01203919, MAX_EFFECT 54.40140845, TOP 92.97919978)","PXC50 ([1]; BOTTOM -1.802135636, HILLSLOPE 1.091019119, MAX_EFFECT 56.05700713, TOP 88.72898538)",Percent Effect (N/A)
FC1(F)CCN(Cc2cccnc2)CC12CCN(c1ccccn1)C2 (configuration not stated),< 4,< 4,-2.18%,16.2%,5.61%,-2.07%,-4.99%,17.5%,21.4%,33.7%,1.08%,12.8%,-3.06%,–,–,–,–,–,–
FC1(F)CCN(Cc2ccccn2)CC12CCN(c1cccnc1)C2 (configuration not stated),–,–,-7.19%,2.7%,114%,-3.38%,-1.86%,2.87%,0.369%,49.7%,-3.24%,-2.56%,-1.38%,< 4,< 4,–,–,–,–
CN(C)C(=O)CNC(=O)c1cc(Br)c2c(c1)OCCO2,–,–,-5.71%,8%,-2.43%,7.31%,4.58%,1.56%,21.6%,-10.2%,7.1%,18.5%,-4.33%,–,–,4.87%,–,–,–
COc1c(CNC2CCc3c(Cl)cccc32)c(C)nn1C (configuration not stated),–,–,-3.04%,8%,-13.3%,15.4%,7.89%,14.1%,16.2%,53.8%,4.92%,16.1%,108%,–,–,1.62%,–,–,–
CN(CC1CC1)c1ccc2ccc(C(=O)NCCN3CCOCC3)cn12,–,–,0.0454%,6.49%,–,-2.21%,2.06%,2.28%,0.944%,29.3%,34.8%,15%,-2.15%,–,–,–,4.18,4.23,–
COc1ccccc1Oc1ncccc1CNC(=O)[C@@H](C)NC(C)=O,–,–,-1.21%,-4.17%,-4.59%,-7.34%,-3.98%,2.21%,-0.526%,2.14%,2.1%,-2.56%,2.74%,–,–,4.87%,–,–,–
CC1=Nc2c(c(=O)[nH]n2C2CCCC2)C(c2cccc(O)c2)S1 (configuration not stated),–,–,-2.38%,-1.33%,11.5%,2.03%,1.38%,-1.23%,11.3%,36.2%,14.8%,20.5%,0.661%,–,–,-1.62%,–,–,–
Cc1ccccc1-c1cncc(C2CCN(C(=O)CN(C)C)CC2)n1,–,–,-4.06%,6.76%,14.4%,-6.59%,-4.74%,-8.59%,9.83%,19.1%,0%,1.3%,-14.4%,–,–,-1.62%,–,–,–
Cn1cc(CC2CCN(C(=O)NCCc3cccc(O)c3)C2)cn1 (configuration not stated),–,–,-1.93%,0%,11.8%,1.28%,-3.8%,-2.37%,11%,-12%,5.32%,7.79%,-2.6%,–,–,5.95%,–,–,–
CCOc1ncccc1NC(=O)c1cc2c(s1)CCC2,–,–,1.48%,9.72%,8.31%,7.26%,2.82%,-6.18%,22.1% and 36.7% and 23%,9.51%,4.21%,10.3%,63.8%,–,–,–,–,–,13.8% and 15.3%
